This is a sample that favours compounds with a hit; in the whole collection about 15% have one here.
SARS PLpro yeast = SARS-CoV PLP inhibition in yeast | S. cerevisiae expressing SARS-CoV PLpro, growth rescue | Potency, µM (top dose mostly 32.9 µM), inactives show at the top dose activity, positive = growth rescue, hits mostly activators | actives 0.19% (n = 330,000); calls by dose curve; also: potency is read from the fitted curve at half-maximal effect; 0% is about no effect; nearly all actives have a fitted effect of over 55% in size
Pf growth 96h = P. falciparum growth inhibition at 96 hours. actives 6.9% (n = 320,000). P. falciparum luciferase reporter growth, 96 h. Potency, µM (titrated, usually from 28.7 µM), without a hit: top-dose activity change, negative = inhibition, hits mostly inhibitors. AID 504834; also: potency is read from the fitted curve at half-maximal effect; % is scaled to controls: 0 for no effect and ±100 for the full control effect
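P. falciparum expressing integrated firefly luciferase grown in erythrocytes (2% hematocrit, 0.05% parasitemia final) with compounds for 96 hours at 37 C, 5% CO2. Growth inhibition read as loss of luminescence after adding luciferase detection reagent.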
Sm TGR inh = inhibitors of Schistosoma mansoni thioredoxin glutathione reductase | Potency, µM (highest dose often 114 µM), inactives show at the top dose activity change, negative = inhibition, usual class: inhibitors | actives 3% (n = 360,000) | purified TGR, DTNB reduction, TNB absorbance 405 nm; also: potency is read from the fitted curve at half-maximal effect; % is scaled to controls: 0 for no effect and ±100 for the full control effect; nearly all actives have a fitted effect of over 60% in size
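First, TGR (20 nM dispensed) and NADPH were mixed with compound. Second, a 15 min room-temperature incubation followed. Third, further NADPH and then DTNB were added to start the reaction. Finally, TNB absorbance was monitored kinetically.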
HCV inhibitor = HCV inhibition; Huh7.5.1 HCVcc-Cre infection, luciferase reporter, 44 h; Potency, µM (titrated, usually from 41.8 µM), without a hit: at the top dose activity change, negative = inhibition, most hits filed as inhibitors; AID 651820; actives 3.4% (n = 340,000); also: potency is read from the fitted curve at half-maximal effect; % is scaled to controls: 0 for no effect and ±100 for the full control effect
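Seed cells (1,000/well) for 4 h; treat with compound and infect with HCVcc-Cre, moi about 0.5. Incubate 44 h, then detect luciferase activity.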
HCMV antiviral = inhibitors of human cytomegalovirus | HFF cells, HCMV-luciferase reporter, 72 h; hits give low values | activity change, negative = inhibition, % at 57.5 µM | AID 1259415 | actives 4.5% (n = 410,000); in the data active = activity change below about -60%; inconclusive = no clear call, values can overlap the other calls; inactive = above about -39%; also: % is scaled to controls: 0 for no effect and ±100 for the full control effect
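Steps: HFFs plated, 16 h 37C; compounds added; HCMV-luciferase added to MOI 1 PFU/cell; 72 h 37C; OneGlo reagent, 5 min room temperature; luminescence read, normalized to controls.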
Pf growth 48h = inhibits P. falciparum growth in the first generation, 48 h; actives 5.9% (n = 310,000); P. falciparum luciferase growth in erythrocytes, 48 h; Potency, µM (titrated, usually from 28.7 µM), without a hit: at the highest dose activity change, negative = inhibition, usual class: inhibitors; also: potency is read from the fitted curve at half-maximal effect; % is scaled to controls: 0 for no effect and ±100 for the full control effect
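Erythrocytes infected with P. falciparum carrying an integrated firefly luciferase reporter (2% hematocrit, 0.1% parasitemia final) were exposed to compounds in RPMI 1640 with 0.5% Albumax at 37 C, 5% CO2. Growth inhibition was scored as reduced luminescence.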
The depositor's hits bear a star; ? = inconclusive; nt = no result given; [ ] = another dose, or the depositor's remark. Unless noted, calls follow the shape of the dose curve; as a rule, active = well fitted curve in the direction sought with a large enough effect; inconclusive = small, poorly fitted or top-dose-only effect, or another doubt; inactive = no such curve, though single readings can be large; an effect the other way counts as inactive or inconclusive.

SMILES	SARS PLpro yeast	Pf growth 96h	Sm TGR inh	HCV inhibitor	HCMV antiviral	Pf growth 48h
COc1ccc(CCN(C)C2CCCN(S(=O)(=O)c3ccccc3)C2)cc1OC (stereo not drawn)	nt	-9.3%	-1.2%	0.7%	-0.6	?
C=C1CCN(C(C)C(=O)OC)S(=O)(=O)c2ccccc21 (stereo not drawn)	1.4%	-21.0%	-5.2%	-2.6%[8.37 µM]	-17.2	5.8%
COc1cc(Cl)c(NC2=CC(=O)C(=O)c3ccccc32)c(OC)c1	-2.4%	?	?	15.8µM*	-97.0*	0.37µM*
CCCCNC(=O)c1cc2ccccc2s1	-5.3%	-22.3%	34.2%	?	-0.3	67.0%
Cc1cc(=O)oc2cc(NC(=S)NNC(=O)c3c(Cl)cnn3C)ccc12	-8.5%	?	-20.8%	nt	20.8	120.4%
Cc1ccc(S(=O)(=O)ON2C(=O)c3cccc4cccc(c34)C2=O)cc1	-18.1%	41.9%	-8.5%	-1.6%	11.5	5.8%
CC1Cc2ccccc2N1C(=S)Nc1cccc(S(=O)(=O)N(C)C)c1 (stereo not drawn)	-1.2%	11.3%	50.1µM*	-20.6%	-15.7	9.7%
CN(CC(=O)Nc1cccc(F)c1)CC(=O)Nc1ccccc1Oc1ccccc1	-1.4%	?	8.4%	-29.5%	44.5	?
COC(=O)CSc1nnc2n1C(C)(C)Cc1ccccc1-2	4.3%	14.2%	-2.8%	?	-12.9	1.4%
CCOC(=O)c1cnc2c(F)ccc(F)c2c1Sc1ccccc1	0.4%	?	15.8µM*	6.2%	26.8	-24.3%
O=C(NC1CCCC1)C1CCN(c2cnccn2)CC1	0.3%	?	nt	13.9%	-14.6	35.6%
CC(=O)Nc1cccc(Oc2nc(NCCN(C)C)nc3ccsc23)c1	nt	nt	nt	nt	-22.2	nt
Cc1cccc(NC(=S)NC(=O)c2ccco2)c1C	1.0%	11.4%	?	-4.8%	46.8	38.2%
Cc1cc(C)n(CC(=O)N2c3ccccc3Sc3ccccc32)n1	-14.0%	14.4%	-12.2%	-9.9%	45.6	?
CCc1ccc(C(=O)C(C)OC(=O)C2COc3ccccc3O2)cc1 (stereo not drawn)	-24.6%	6.3%	-1.3%	5.2%	-98.0*	4.0%
O=C(COC(=O)c1cccnc1)Nc1ccc2c(c1)OCO2	-1.4%	0.0%	nt	9.1%	-83.6*	-24.5%
OCC[C@@H]1C[C@H](O)[C@@H](O)[C@@]2(OCCCc3cc(C(F)(F)F)ccc32)O1	nt	nt	nt	nt	17.9	nt
C[C@@]12CC(=O)NC1N(C(=O)c1cccc(C(F)(F)F)c1)C(c1ccccc1OC(=O)c1cccc(C(F)(F)F)c1)C2 (stereo partly drawn)	1.8%	9.28µM*	-13.9%	27.1%	-27.7	nt
CCCCn1c(=O)n(-c2cc(OC)ccc2OC)c(=O)c2c3c(sc21)CN(C(C)=O)CC3	nt	nt	0.4%	nt	-17.6	nt
Cc1cccc(CSc2nc3ccccc3c(=O)n2C)c1	0.0%	?	3.2%	22.4µM*	-75.9*	?
CC1CCCCN1C(=O)c1cc2ccccc2cc1O (stereo not drawn)	16.6%	9.3%	3.7%	-17.0%	-9.2	?
COC(=O)CCCC1=CC2=CC(=O)C(C)(OC(=O)c3cccs3)C(=O)C2=CN1Cc1ccc2c(c1)OCO2 (stereo not drawn)	0.2%	?	-29.3%	1.1%	10.5	13.1µM*
CCc1ccc(S(=O)(=O)c2nnn3c2nc(NCCc2ccccc2)c2sccc23)cc1	nt	nt	9.0%	nt	-80.8*	nt
CCOc1ccc(CCN2C(=S)N([C@@H](Cc3ccccc3)CN3CCC[C@@H]3CN3C(=S)NC[C@@H]3Cc3ccc(O)cc3)C[C@@H]2CC(C)C)cc1	nt	nt	nt	nt	1.3	nt
NS(=O)(=O)c1ccc(CCNc2ccc(C(F)(F)F)cn2)cc1	-1.9%	30.9%	-3.7%	15.0%	-76.9*	24.6%
SMILES	SARS PLpro yeast	Pf growth 96h	Sm TGR inh	HCV inhibitor	HCMV antiviral	Pf growth 48h
O=C(NCCN1CCCCC1)c1ccc(Oc2cc(Cl)cc(Cl)c2)o1	0.5%	4.65µM*	-15.2%	?	-28.1	7.38µM*
Cc1ccc2c(=O)cc(C(=O)Nc3c(C(=O)c4ccccc4)oc4ccccc34)oc2c1	nt	nt	3.7%	nt	20.1	nt
O=C(Cn1c(=O)c2cccn2c2cccnc21)N1CCN(c2ccc(Cl)cc2)CC1	-0.3%	7.9%	-0.6%	12.6µM*	nt	-1.1%
COc1ccc(NC(=O)NNC(=O)COc2ccc3ccccc3c2)cc1	2.2%	-31.2%	0.0%	14.7%	10.8	17.3%
FC(F)(F)c1cccc(Cn2nnnc2-c2ccc(Cl)cc2)c1	-21.2%	8.28µM*	-3.5%	-3.7%	?	?
COc1cccc(C2NC(=O)NC(C)=C2C(=O)OCC2CCCCC2)c1 (stereo not drawn)	17.4%	?	1.6%	6.6%	-31.4	?
CN(CC(=O)Nc1cccc(F)c1)CC(=O)Nc1cccc(S(=O)(=O)N2CCCCCC2)c1	-0.9%	-0.1%	11.3%	?	0.0	?
O=C(CSc1ccccc1)N1CCc2c([nH]c3ccccc23)C1c1ccc(F)cc1 (stereo not drawn)	nt	nt	-0.3%	nt	-30.5	nt
CCOC(=O)c1sc(N/N=C/c2cc(Br)c(O)c(OC)c2)nc1C	-27.4%	52.8%	-5.8%	-19.8%	?	13.1µM*
COc1ccc(-c2nn(C)c(=O)c3ccccc23)cc1NC(=O)Cn1nc(C)c2ccccc2c1=O	-4.5%	7.7%	1.3%	?	-8.4	10.4µM*
COc1cccc(CNC(=O)C2Cc3cc(S(=O)(=O)N4CCCC4)ccc3N2C(C)=O)c1OC (stereo not drawn)	4.0%	14.7µM*	-9.8%	1.4%	?	-9.2%
COc1ccc(NC(=S)N(CCCN2CCOCC2)Cc2ccccn2)cc1	1.1%	?	3.0%	0.7%	-10.8	7.4%
O=C(COC(=O)C1CC1)Nc1ccc2c(c1)OCO2	0.3%	60.8%	1.9%	16.2%	-97.8*	-6.4%
O=C(Nc1ccc(Cl)c(C(F)(F)F)c1)NC1CC2CCCC(C1)N2Cc1ccccc1 (stereo not drawn)	-0.8%	?	-3.2%	25.1µM*	?	?
COc1ccc(S(=O)(=O)N(C)C[C@@H]2OCc3cnnn3CCCC(=O)N([C@@H](C)CO)C[C@@H]2C)cc1	nt	nt	nt	nt	16.2	nt
COc1ccccc1NC(=O)CN1CCN(C(=O)c2ccco2)CC1	-0.5%	-25.2%	-32.2%	-3.0%	44.2	2.08µM*
COC(=O)c1ccc(CSc2nnc(C)n2N)o1	-9.3%	51.2%	-2.2%	4.4%	-13.3	-14.6%
Cc1ccc(NC(=O)Cn2c(=O)n(Cc3ccco3)c(=O)c3sc4ccccc4c32)c(C)c1	nt	nt	-10.0%	nt	-2.3	nt
Cc1cnc(C(=O)Nc2ccc(S(=O)(=O)N(C(C)C)C(C)C)cc2)cn1	7.3%	-21.5%	5.2%	-1.7%	-7.2	-28.6%
COc1cc([N+](=O)[O-])ccc1NC(=O)CSc1nc2ccccc2n1-c1ccccc1	7.6%	10.4µM*	?	0.6%	?	8.28µM*
